The values that follow come from the antibiotic and cytotoxicity screens of Wong et al. (2023).

SMILES strings stand for the structures. Among all 39,000 compounds or so, about 3,300 (8.5%) were called active. This is one part of a sample in which actives are shown more often than they occur.

The assay concerns HepG2. The assay can be described thus: cytotoxicity call (relative viability < 0.9). Particulars: 10 µM.
Turning to `CN(C)CC(=O)N[C@@H]1CC[C@H](CCNC(=O)C2CC2)O[C@H]1CO`, the cytotoxicity call is “inactive”.
In the case of `COc1ccc(S(=O)(=O)N(C)C[C@@H]2OCCCC[C@@H](C)Oc3ccc(NC(=O)Nc4ccccc4)cc3C(=O)N([C@@H](C)CO)C[C@@H]2C)cc1` it was “inactive”; in that of `C[C@@H]1CN([C@H](C)CO)C(=O)Cc2cc(NS(=O)(=O)c3cn(C)cn3)ccc2O[C@@H]1CN(C)CC1CCCCC1`, “inactive”; in that of `COc1ccc(NC(=O)N(C)C[C@@H]2OCCCC[C@@H](C)Oc3ccc(NC(=O)Nc4ccc5c(c4)OCO5)cc3C(=O)N([C@H](C)CO)C[C@H]2C)cc1`, “inactive”.
The same measure for `C[C@@H]1CN([C@H](C)CO)C(=O)c2cccc(NC(=O)Nc3ccccc3)c2O[C@H]1CN(C)Cc1ccc(Cl)c(Cl)c1`: “inactive”; for `Cc1noc(C)c1NC(=O)Nc1ccc2c(c1)CC(=O)N([C@@H](C)CO)C[C@@H](C)[C@H](CN(C)C(=O)NC(C)C)O2`: “inactive”; for `CN1CCN(C(=O)C[C@@H]2C[C@H]3c4cc(NC(=O)c5ccc6c(c5)OCO6)ccc4O[C@H]3[C@@H](CO)O2)CC1`: “inactive”.
On to `O=C1OCC=C[C@H]2O[C@@]34C=CCN(c5ccc(Cl)cc5)C(=O)[C@H]3N(CCCCCCO)C(=O)[C@@H]4[C@@H]12`, for which the cytotoxicity call is “inactive”.
For the compound `Nc1ncnc2c1ncn2C1OC(CO)C(O)C1O` (stereo not given), the cytotoxicity call is “inactive”.
In the case of `Cc1noc(C)c1S(=O)(=O)Nc1ccc2c(c1)C(=O)N([C@H](C)CO)C[C@@H](C)[C@@H](CN(C)S(=O)(=O)c1ccc(Cl)cc1)O2`, the cytotoxicity call is “inactive”.
In the case of `C=CCN(Cc1ccccc1)C(=O)[C@@H]1N(c2c(Cl)cccc2CO)C(=O)[C@@H]2[C@H](C(=O)O)[C@@H]3C=C[C@@]21O3` it was “inactive”; in that of `COc1cccc(C#Cc2ccc3c(c2)O[C@H](CN(C)C(C)=O)[C@H](C)CN([C@@H](C)CO)S3(=O)=O)c1`, “inactive”; in that of `C[C@@H]1CN([C@H](C)CO)C(=O)CCCn2nncc2CO[C@H]1CN(C)S(=O)(=O)c1ccc(Oc2ccccc2)cc1`, “inactive”.
In the case of `Cl.O=C1CC2(CCCC2)CC(=O)N1CCCCN1CCN(c2ncccn2)CC1` it was “active”; in that of `COc1ccc(CN(C)C[C@@H]2OCCCC[C@H](C)Oc3ccc(NS(=O)(=O)c4ccccc4)cc3C(=O)N([C@H](C)CO)C[C@H]2C)cc1`, “inactive”.
In the case of `O=C1OCC=C[C@H]2O[C@@]34C=CCN(CCN5CCOCC5)C(=O)[C@H]3N(CCCCCCO)C(=O)[C@@H]4[C@@H]12` it was “inactive”.
On to `CCCN(C)C[C@H]1OCCCC[C@@H](C)Oc2ccc(NS(=O)(=O)c3cn(C)cn3)cc2C(=O)N([C@@H](C)CO)C[C@@H]1C`, for which the cytotoxicity call is “inactive”.
In the case of `CC1(C)SC2C(NC(=O)C(N)c3ccc(O)cc3)C(=O)N2C1C(=O)O` (stereo not given) it was “inactive”; in that of `CCCNC(=O)N[C@@H]1CC[C@@H](CC(=O)N2CCN(C)CC2)O[C@@H]1CO`, “inactive”.
As to `c1cnc2nccn2c1`, the cytotoxicity call is “inactive”.
Consider `O=C(C[C@@H]1CC[C@H](NC(=O)CN2CCOCC2)[C@H](CO)O1)NCCc1ccccc1`, for which the cytotoxicity call is “inactive”.
As to `C[C@@H]1CCCCO[C@H](CN(C)S(=O)(=O)c2ccc(Cl)cc2)[C@H](C)CN([C@@H](C)CO)C(=O)c2cc(NS(=O)(=O)c3ccccc3)ccc2O1`, the cytotoxicity call is “inactive”.
As to `C[C@@H]1CN([C@H](C)CO)C(=O)Cc2cc(NC(=O)Cc3ccccc3)ccc2O[C@@H]1CN(C)Cc1ccc(Oc2ccccc2)cc1`, the cytotoxicity call was “active”.
For the compound `C[C@H]1CN([C@@H](C)CO)C(=O)c2cc(NS(=O)(=O)c3cccs3)ccc2O[C@H]1CN(C)S(=O)(=O)c1ccccc1`, the cytotoxicity call was “inactive”.
Turning to `CN(C)CC(=O)N[C@H]1C=C[C@@H](CC(=O)NCCN2CCCCC2)O[C@@H]1CO`, the cytotoxicity call was “active”.
Regarding `NNC(=O)c1cccc(C(F)(F)F)n1`, the cytotoxicity call is “inactive”.
In the case of `Cc1ccc(S(=O)(=O)Nc2ccc3c(c2)C(=O)N([C@H](C)CO)C[C@H](C)[C@@H](CN(C)Cc2ccc(Oc4ccccc4)cc2)O3)cc1` it was “inactive”; in that of `C[C@@H]1CCCCO[C@@H](CN(C)Cc2ccc3c(c2)OCO3)[C@@H](C)CN([C@@H](C)CO)C(=O)c2cc(NC(=O)Nc3cccc4ccccc34)ccc2O1`, “inactive”.
In the case of `C[C@H]1CN([C@@H](C)CO)C(=O)c2cccc(NC(=O)c3ccc(-c4nccs4)cc3)c2O[C@@H]1CN(C)Cc1ccc(C(=O)Nc2ccccc2N)cc1` it was “inactive”; in that of `COc1cc2c(cc1OC)C(=O)NCC2`, “active”.
The same measure for `C[C@H]1CCCCO[C@@H](CN(C)Cc2ccc(C(F)(F)F)cc2)[C@@H](C)CN([C@@H](C)CO)C(=O)c2cc(NC(=O)Nc3ccccc3)ccc2O1`: “active”.
Consider `COc1ccc2c3c([nH]c2c1)[C@@H](CO)N(Cc1ccccc1)C[C@]13CCN(CC1)C(=O)Nc1cccc(c1)F`, for which the cytotoxicity call is “inactive”.
With `COc1ccc(S(=O)(=O)N(C)C[C@H]2OCCCC[C@@H](C)Oc3ccc(NC(=O)C4CCCCC4)cc3C(=O)N([C@@H](C)CO)C[C@H]2C)cc1`, the cytotoxicity call is “inactive”.
In the case of `CN1CCN(C2=Nc3cc(Cl)ccc3Nc3ccccc32)CC1` it was “inactive”.
The same measure for `C[C@@H]1CN([C@@H](C)CO)C(=O)c2cc(NC(=O)Nc3ccc(F)cc3)ccc2O[C@@H]1CN(C)Cc1ccc(Oc2ccccc2)cc1`: “active”; for `CS(=O)(=O)N1CC[C@]2(COCc3cnc(N4CCOCC4)nc32)C1`: “inactive”.
For the compound `CN(C)CCN1CCN(C)C2(CCN(S(=O)(=O)C3CC3)CC2)C1=O`, the cytotoxicity call was “inactive”.
The same measure for `CCCNC(=O)N[C@H]1CC[C@H](CC(=O)N2CCN(C)CC2)O[C@H]1CO`: “inactive”; for `OC[C@H]1O[C@@H](O)[C@@H](O)[C@@H](O)[C@@H]1O`: “inactive”; for `COC1C(O)CC(=O)OC(C)CC=CC=CC(OC2CCC(N(C)C)C(C)O2)C(C)CC(CC=O)C1OC1OC(C)C(OC2CC(C)(O)C(O)C(C)O2)C(N(C)C)C1O` (stereo not given): “active”.
